Screens from PubChem BioAssay.
EWS-Fli inh = inhibitors of EWS/Fli oncoprotein transcriptional activity | inhibition, % at 12.6 µM | A673 NR0B1-luciferase reporter, viability-normalised | 350,000 compounds, 0.67% hits;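 active = mean inhibition of at least 50% after viability correction, with every replicate also passing that limit; inconclusive = mean reaches 50% but only one of two replicates passes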;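 also: firefly luciferase signal divided by Alamar Blue viability fluorescence both relative to DMSO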
MITF TRPM1 HTS = activators of MITF-driven TRPM1 promoter activity in SK-MEL-5 cells | SK-MEL-5 TRPM1-promoter luciferase, 24 h; % of positive control, neutral wells = 0 | activation, % at 12.5 µM | 300,000 compounds, 0.75% hits | AID 588334;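 active = mean activation of at least 80% with every replicate also reaching 80%; inconclusive = mean reaches 80% but some replicate falls short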;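 also: 0% = neutral control wells and 100% = parthenolide positive control wells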
PAX8 inh HTS = PAX8 transcriptional activity inhibition | inhibition, % at 12.6 µM | AID 652154 | RMG-I TPO-luciferase reporter, SteadyGlo, 24 h | 360,000 compounds, 1.2% hits;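 active = mean replicate inhibition at least 60% with every replicate also reaching 60%; inconclusive = only one of the two criteria is met; inactive = mean below 60% and not all replicates reaching 60%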;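 also: luciferase light reporting Pax8 driven TPO promoter activity; plate controls were median of neutral control wells for no effect and mitoxantrone controls for full effect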
esBAF inh = inhibitors of esBAF chromatin remodeling in mouse ES cells. Bmi1-luciferase knock-in reporter, 24 h; 100% = twice the neutral-well signal. reporter increase, % at 12.5 µM. 350,000 compounds, 2% hits. AID 602393; in the data active = activation above about 40%; inconclusive = no clear call, values can overlap the other calls;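 also: 0% = median of the plate's neutral control wells and 100% = double that signal; a rise in the Bmi1 reporter signal indicates esBAF inhibition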
MITF TRPM1 inh = MITF TRPM1 promoter inhibition in SK-MEL-5 cells; SK-MEL-5 TRPM1 promoter luciferase, 24 h; inhibition, % at 12.5 µM; 330,000 compounds, 0.83% hits;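 active = mean inhibition across replicates of 60% or more, whatever share of single replicates reaches that level; inconclusive = some that reach 60%, reason not given; inactive = mean inhibition across replicates below 60%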
Wnt act = Wnt/beta-catenin pathway activation; Wnt/beta-catenin reporter cell assay, activator, plate reader; activation, % at 9.35 µM; 300,000 compounds, 1.2% hits; AID 743398; in the data active = activation above about 30%, passing the limit was not always enough; inconclusive = no clear call, values can overlap the other calls;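 also: 0% = neutral control wells and 100% = positive control wells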
* = called active by the depositor; ? = inconclusive; · = no result shown. Only some compounds are listed: those with a hit (about 4% of all), similar ones and a draw of the others.

SMILES	EWS-Fli inh	MITF TRPM1 HTS	PAX8 inh HTS	esBAF inh	MITF TRPM1 inh	Wnt act
CCC(C)[C@H](N)c1cn([C@@H](Cc2cc3ccccc3[nH]2)C(=O)N2CCNCC2)nn1 (some centres undefined)	-3	-3	11	-3	-1	45*
C/C(Cn1cnc([N+](=O)[O-])n1)=N\NC(=O)c1ccccc1	·	·	-9	44*	-2	10
CC1C=CC(C)C(C(=O)c2ccccc2)C1C(=O)c1ccccc1 (centres undefined)	12	·	-6	-2	·	-4
CCOC(=O)c1ccc(-c2ccc(C=O)o2)cc1	-55	58	-168	54*	-59	53*
CCSc1nnc(-c2cccs2)o1	·	43	·	44*	-42	5
O=C(NC(=S)NC12CC3CC(CC(C3)C1)C2)c1ccc(F)cc1	-76	·	-220	58*	·	-7
COc1ccccc1CNC(=O)C[C@H]1C[C@H]2c3cc(NS(C)(=O)=O)ccc3O[C@H]2[C@H](CO)O1	0	·	-1	4	·	·
N#C[C@H]1[C@@H](c2ccccc2C2=CCCC2)[C@@H](CO)N1C(=O)C1CCC1	1	·	-13	·	·	·
COc1ccc(NC(=O)Nc2ccc3c(c2)C(=O)N([C@H](C)CO)C[C@@H](C)[C@H](CN(C)C(=O)C2CCCCC2)OCCCC[C@H](C)O3)cc1	15	·	34	2	·	·
Cc1ccc(S(=O)(=O)Nc2ccc3c(c2)C(=O)N([C@H](C)CO)C[C@H](C)[C@@H](CN(C)C(=O)Nc2ccccc2)O3)cc1	0	·	-25	-1	·	·
COc1ccc(C(=O)c2sc(Nc3ccccc3)nc2N)cc1	-79	·	-7	25	-94	-1
Cc1ccc(-c2nnc(-c3ccccc3)c(-c3ccccc3)n2)cc1	1	12	20	·	-13	-2
Cc1cccc(NC(=O)CN2C(=O)N/C(=C\c3ccc(N4CCOCC4)cc3)C2=O)c1	-42	15	29	59*	-10	9
COC(=O)N(C)c1nc2ccccc2s1	·	39	·	27	-35	·
COc1ccccc1NC(=O)CSc1nnc(-c2ccc(C)cc2)o1	·	·	-143	-13	-51	58*
COc1ccccc1-c1cc2ccccc2[nH]1	·	73	·	74*	-66	·
C/C(=N/NC(=O)OC(C)(C)C)c1ccco1	-49	41	-70	·	-35	?
O=C(OCC(=O)N1CCCC1)c1c(Cl)cccc1Cl	0	3	15	28	4	-2
O=C1CN(Cc2ccc(F)cc2)C[C@@H]2[C@H](c3ccc(Br)cc3)[C@H](CO)N12	13	·	·	·	·	·
N#C/C(=C\c1ccc[nH]1)C(=O)Nc1ccccc1[N+](=O)[O-]	-47	5	-22	63*	-4	22
Cn1c(C(=O)NC2CCCCC2)cc2sccc21	·	72	·	43*	-65	·
COc1ccc2c3c(n(C)c2c1)[C@H](CO)N(CC1CCCCC1)CC31CCN(C(=O)CN(C)C)CC1	-1	·	·	·	·	·
O=C(O)c1ccc(-n2ncc3c2/C(=C/c2cccc([N+](=O)[O-])c2)CC3)cc1	-42	138*	-42	·	-136	?
COc1ccc2c(COC(=O)c3n[nH]c4ccccc34)cc(=O)oc2c1	·	·	·	46*	-60	1
C[C@@H]1CN([C@@H](C)CO)C(=O)c2cc(NC(=O)c3ccccc3)ccc2O[C@@H](C)CCCCO[C@H]1CN(C)Cc1ccc(C(=O)O)cc1	-7	·	6	-6	·	·
SMILES	EWS-Fli inh	MITF TRPM1 HTS	PAX8 inh HTS	esBAF inh	MITF TRPM1 inh	Wnt act
CCCCN(CCCC)c1ncnc2nc[nH]c12	6	1	-18	·	-3	1
CCCC(=O)Nc1ccc2c(c1)C(=O)N(C)[C@H]1CC[C@@H](CC(=O)NCCCN(C)C)O[C@H]1CO2	-5	·	-3	8	·	·
CC(=O)Nc1cccc2c1Cc1ccccc1-2	·	·	·	51*	-71	·
COc1cccc(S(=O)(=O)N(C)C[C@@H]2OCc3ccccc3-c3c(n(C)c4ccccc34)C(=O)N([C@H](C)CO)C[C@@H]2C)c1	8	·	75*	1	·	·
CCOC(=O)c1ccc(NC(=O)Nc2ccccn2)cc1	-69	102*	-135	59*	-106	15
CC(C)CCOC(=O)C1C(c2ccccc2)C(C(=O)O)C1c1ccccc1 (centres undefined)	·	6	8	-6	-2	43*
